Measured values taken from PubChem BioAssay.
Active and inactive are the calls of the source. Unless noted, how the calls were made is not given here.

What was measured:
[1] = system: XIP peptide (Xip251-270) binding; assay: small-molecule binders of XIP peptide, primary screen, biochemical, small-molecule microarray, fluorescence 635/667 nm, 0.1 µg/mL protein (AID 1182); conditions: fluorescent protein binding, 635 nm, higher = more signal, called active from +8 up or from −8 down
XIP peptide (Xip251-270) = assay: small-molecule binders of XIP peptide, primary screen, biochemical, small-molecule microarray, fluorescence 635/667 nm, 0.5 µg/mL protein (AID 1183); conditions: small-molecule microarray binding, fluorescence 635 nm; higher = more signal
[2] = Plasmodium falciparum growth inhibition, primary screen, strain 3D7, DAPI fluorescence, 100 nL (AID 1184);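 further: parasites grown inside human red blood cells in medium with human serum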; conditions: P. falciparum 3D7 growth, 3 d, higher = more signal
[3] = molecular target: Homeobox protein Hox-A13 (Mus musculus) (UniProt Q62424); assay: inhibitors of HoxA13-DNA binding, primary screen, biochemical, fluorescence polarization, labeled oligonucleotide (AID 1185); conditions: 15 min, higher = more signal, called active from +8 up or from −8 down
[4] = inhibitors of hydroxyurea-induced Chk1 phosphorylation, primary screen, imaging, HeLa, phospho-Chk1 antibody, percent positive cells (AID 1186); conditions: hydroxyurea-induced phospho-Chk1 immunofluorescence imaging, higher = more signal
[5] = inhibitors of hydroxyurea-induced Chk1 phosphorylation, primary screen, imaging, HeLa, phospho-Chk1 nuclear intensity (AID 1187); conditions: hydroxyurea-induced phospho-Chk1 immunofluorescence imaging, higher = more signal

Homeobox protein Hox-A13 (Mus musculus), sequence (Q62424 whole entry, looked up): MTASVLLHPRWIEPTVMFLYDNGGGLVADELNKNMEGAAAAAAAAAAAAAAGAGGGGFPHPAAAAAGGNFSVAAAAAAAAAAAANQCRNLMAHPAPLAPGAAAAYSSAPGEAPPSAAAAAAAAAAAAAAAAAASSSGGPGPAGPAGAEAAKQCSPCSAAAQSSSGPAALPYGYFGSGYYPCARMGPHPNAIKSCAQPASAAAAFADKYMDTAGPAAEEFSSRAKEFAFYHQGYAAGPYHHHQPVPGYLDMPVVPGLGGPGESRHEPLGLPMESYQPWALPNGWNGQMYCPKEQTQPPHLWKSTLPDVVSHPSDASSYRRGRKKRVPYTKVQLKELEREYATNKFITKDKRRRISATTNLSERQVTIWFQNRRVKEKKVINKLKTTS

| Structure (SMILES) | composite z-score [1] | composite z-score (XIP peptide (Xip251-270)) | z-score [2] | z-score [3] | z-score [4] | z-score [5] |
| --- | --- | --- | --- | --- | --- | --- |
| CCOC(=O)C[C@H]1[C@H](OC(=O)c2ccccc2-c2ccccc2)[C@@H](NC(=O)C2CCCCC2)c2cc(OCCCO)ccc2N1C(=O)c1ccccc1 | -0.339 (inactive) | 0.0325 | -1.35 | -3.05 (inactive) | -0.319 (inactive) | -0.0975 (inactive) |
| C=CCN1C(=O)[C@@]2(O[C@@H](CCn3cc([C@H](O)c4ccccc4)nn3)[C@H]([Si](C)(C)c3ccc(OC)cc3)[C@H]2C)c2cc(N3CCOC3=O)ccc21 | 0.0505 (inactive) | -0.52 | -2.71 | -4.69 (inactive) | -1.49 (inactive) | -1.43 (inactive) |
| C[C@@H]1CC[C@H]2C(=O)N3[C@@H](CC[C@@H](C)[C@@H]3c3cccc(N4CCOCC4)c3)C(=O)N2[C@H]1c1cccc(Br)c1 | 0.806 (inactive) | 0.541 | 0.656 | -5.55 (inactive) | – | – |
| C[C@H]1COC(=O)[C@@H]2CCCN2C(=O)[C@@H](C)COC(=O)[C@@H]2CCCN2C1=O | -0.0153 (inactive) | 0.454 | -0.12 | -5.05 (inactive) | – | – |
| C=C(CCCC)C(=O)CC[C@@H](OC(C)=O)c1ccccc1OCCO | 0.144 (inactive) | -1.02 | -1.77 | -4.53 (inactive) | -0.21 (inactive) | -0.223 (inactive) |
| Cc1ccc(S[C@]2(C(=O)NCCN3CCOCC3)CC(=O)N(C3Cc4ccccc4C3)[C@@H]2c2ccc(CO)cc2I)cc1 | 0.669 (inactive) | 0.771 | -0.861 | -2.43 (inactive) | 0.18 (inactive) | 0.764 (inactive) |
| CO[C@H]1COC(=O)CC=C[C@@H](C)COC(=O)[C@@H](C)NC(=O)CC=C[C@@H]1C | 0.89 (inactive) | 0.405 | -0.437 | 0.382 (inactive) | – | – |
| C=C(CCCC)/C(=C/C[C@@H](OC(=O)c1ccncc1)c1ccc(CO)o1)c1cnc2ccccc2c1 | 0.518 (inactive) | 0.776 | -0.573 | -4.65 (inactive) | 0.222 (inactive) | -0.125 (inactive) |
| CN(C)c1ccc(C(O)C2C=CC3C(=O)NC(=O)C3N2Nc2ccc(Cl)cc2Cl)cc1 (stereo not drawn) | -0.0906 (inactive) | 0.16 | -0.599 | -4.19 (inactive) | -0.0923 (inactive) | 0.0147 (inactive) |
| CC[C@H]1C2=C3C(CC[C@H]4C(OC)OC[C@](C)([C@@H]34)N(C(=O)OC(C)(C)C)C2)C(CO)C1CO (stereo partly drawn) | 0.442 (inactive) | 0.701 | -0.62 | -4.74 (inactive) | -1.37 (inactive) | -1.18 (inactive) |
| COc1ccc([Si](C)(C)[C@H]2[C@H](CCO)O[C@@]3(C(=O)N(Cc4ccccc4)c4ccc(N5C(=O)c6cccc7cccc5c67)cc43)[C@@H]2C)cc1 | 1.25 (inactive) | 0.353 | -2.48 | 0.2 (inactive) | -1.01 (inactive) | -0.207 (inactive) |
| COC(=O)C1=CC(c2ccc(CO)cc2)=CC(C2CC2)N(Cc2sc3ccccc3c2Cl)C=C1C(=O)OC (stereo not drawn) | 2.17 (inactive) | 0.889 | -2.13 | -2.26 (inactive) | -0.288 (inactive) | -0.225 (inactive) |
| CO[C@H]1COC(=O)[C@H](C)COC(=O)[C@H](Cc2ccccc2)NC(=O)CC=C[C@H]1C | -0.454 (inactive) | 0.613 | 0.724 | 0.57 (inactive) | – | – |
| COc1ccc(-c2cc3c(c(-c4ccccc4)n2)[Si](C(C)C)(C(C)C)O[C@H]3c2ccccc2)cn1 | 0.64 (inactive) | 0.559 | -2.91 | -2.23 (inactive) | -0.317 (inactive) | -0.344 (inactive) |
| C[C@H]1C2[C@H](Cc3ccccc3)NC(=O)[C@]23C(=O)N[C@H](Cc2ccccc2)C(=O)N[C@@H](Cc2ccccc2)C(=O)NC/C=C\C/C=C/C3[C@@H]2O[C@]12C (stereo partly drawn) | -0.157 (inactive) | -0.564 | -0.873 | -7.06 (inactive) | 0.531 (inactive) | 0.375 (inactive) |
| C[C@@H]1NC(=O)CC=C[C@@H](C)[C@@H]2C=C[C@H](O)[C@@H](COC(=O)[C@H](C)NC(=O)CC=C[C@@H](C)[C@@H]3C=C[C@H](O)[C@@H](COC1=O)O3)O2 | -0.217 (inactive) | 0.221 | -1.47 | 0.881 (inactive) | – | – |
| COc1cc([C@@H]2N[C@H](C(=O)O)Cc3c2[nH]c2ccccc32)cc(OC)c1OC | -0.374 (inactive) | 0.564 | -0.0372 | -1.66 (inactive) | – | – |
| CO[C@@H]1COC(=O)[C@H](COCc2ccccc2)NC(=O)CC=C[C@@H](C)[C@H](OC)COC(=O)[C@H](COCc2ccccc2)NC(=O)CC=C[C@H]1C | 0.271 (inactive) | -0.713 | -0.989 | 0.421 (inactive) | – | – |

| Structure (SMILES) | composite z-score [1] | composite z-score (XIP peptide (Xip251-270)) | z-score [2] | z-score [3] | z-score [4] | z-score [5] |
| --- | --- | --- | --- | --- | --- | --- |
| CO[C@@H]1COC(=O)[C@H](C)NC(=O)CC=C[C@@H](C)[C@H](NS(=O)(=O)c2ccc(C)cc2)COC(=O)CC=C[C@@H]1C | -0.44 (inactive) | -0.507 | 0.635 | 0.769 (inactive) | – | – |
| C=C(COC)C(=O)CC[C@H](OC(=O)c1ccccc1-c1ccccc1C(=O)O)c1cccc(OCCO)c1 | 0.437 (inactive) | 0.569 | -0.034 | -4.76 (inactive) | 0.369 (inactive) | 0.258 (inactive) |
| CCC#CCN(Cc1ccccc1Br)[C@H](/C=C/c1ccccc1)[C@@H](O)Cc1ccccc1 | -0.276 (inactive) | -0.613 | -0.609 | 0.462 (inactive) | -0.415 (inactive) | -0.241 (inactive) |
| CO[C@H]1COC(=O)[C@@H](OCc2ccccc2)C=C[C@H](C)[C@@H](OC)COC(=O)[C@H](OCc2ccccc2)C=C[C@@H]1C | -1.11 (inactive) | -0.267 | 0.313 | 0.371 (inactive) | – | – |
| CCN1C(C)=C(C(=O)OC)[C@@H](c2ccccc2)N2C(=O)[C@](O)(C(=O)OC)[C@@H](c3ccccc3)C(C(C)=O)=C12 | -0.192 (inactive) | -1.35 | -1.56 | -1.27 (inactive) | – | – |
| CCc1cccc(NC(=O)O[C@H]2[C@H](OC(=O)Nc3ccccc3)[C@@H](OC(=O)Nc3ccccc3)[C@@H](OC)O[C@@H]2CO)c1 | 0.652 (inactive) | 0.886 | -2.16 | -5.07 (inactive) | -0.235 (inactive) | -0.0949 (inactive) |
| COc1ccc(C(O)C2C=CC3C(=O)N(C)C(=O)C3N2N2CCCCC2)cc1OCc1ccccc1 (stereo not drawn) | -0.001 (inactive) | 0.582 | -0.303 | -4.76 (inactive) | 0.245 (inactive) | -0.0779 (inactive) |
| C=CC(=O)O[C@@H](Cc1ccccc1)[C@H]1C2C=CCCC=C2CN1Cc1cccc(Cl)c1 (stereo partly drawn) | -0.244 (inactive) | -2.01 | -0.0093 | -3.7 (inactive) | 0.171 (inactive) | 0.304 (inactive) |
| CO[C@@H]1COC(=O)[C@@H]2CCCN2C(=O)CC=C[C@@H](C)[C@H](OC)COC(=O)[C@@H]2CCCN2C(=O)CC=C[C@H]1C | 0.284 (inactive) | 0.352 | 0.583 | -0.507 (inactive) | – | – |
| CCOC(=O)C[C@H]1[C@H](OC(=O)Cc2ccc3c(c2)OCO3)[C@@H](NC(=O)CC(C)C)c2cc(OCCCO)ccc2N1C(=O)c1ccccc1 | 0.443 (inactive) | -0.487 | -0.584 | -1.41 (inactive) | -0.398 (inactive) | -0.321 (inactive) |
| COC(=O)[C@@]1(Cc2ccc(OC)cc2)[C@H]2c3cc(C(=O)N(C)C)n(Cc4ccc(C)c(F)c4F)c3C[C@H]2CN1C(=O)c1ccccc1 | -0.0903 (inactive) | 0.465 | -1.13 | -1.93 (inactive) | 0.758 (inactive) | 0.0937 (inactive) |
| COc1cc2c(cc1OC)CN(C(=O)[C@H]1[C@@H]3C(=O)O[C@@H](c4ccccc4)[C@@H](c4ccccc4)N3[C@@H](c3ccc(O)cc3)[C@]13C(=O)Nc1ccc(C#CC4(O)CCCCCC4)cc13)CC2 | 3.38 (inactive) | 0.838 | -1.51 | -1.42 (inactive) | -0.0159 (inactive) | 0.0808 (inactive) |
| Cc1ccc(S[C@]2(C(=O)NCCCN(C)C)CC(=O)N(C3CCCCC3)[C@@H]2c2ccc(CO)cc2I)cc1 | -0.605 (inactive) | -0.697 | -1.65 | 0.756 (inactive) | -0.212 (inactive) | -0.074 (inactive) |
| COCCOC(=O)N1C(=O)[C@@]2(c3cc(C#CC4=CCCCC4)ccc31)[C@H](c1ccc(O)cc1)N1[C@H](c3ccccc3)[C@H](c3ccccc3)OC(=O)[C@H]1[C@@H]2C(=O)N1CCCCCCC1 | 0.505 (inactive) | 0.678 | -1.66 | 2.08 (inactive) | -0.104 (inactive) | 0.0587 (inactive) |
| COc1ccc([Si](C)(C)[C@@H]2[C@@H](CC(=O)N(CCO)Cc3ccccc3)O[C@]3(C(=O)N(Cc4cccc(N5CCC5=O)c4)c4ccccc43)[C@H]2C)cc1 | 1.09 (inactive) | 0.756 | -2.5 | -1.54 (inactive) | -0.0556 (inactive) | -0.0513 (inactive) |
| CCCC[C@@H]1C[C@H]1[C@@H](NC(=O)c1cccs1)c1ccc(Cl)cc1 | 0.0874 (inactive) | -0.0771 | -0.911 | -0.736 (inactive) | -0.207 (inactive) | 0.205 (inactive) |
| CCOC(=O)C1=CCC(c2cccc3ccccc23)N(S(=O)(=O)c2ccc(C)cc2)C1 (stereo not drawn) | 0.225 (inactive) | 0.449 | -1.77 | -1.57 (inactive) | 0.18 (inactive) | -0.129 (inactive) |
